Data on 40 molecules can be found in PubChem BioAssay (NCATS).

The structures appear in SMILES notation. Records with an inconclusive call do not appear. The source made the active and inactive calls. The call rests on the fitted dose curve; in most records, active means well fitted curve in the direction sought with a large enough effect in the signal ratio; inconclusive means small, poorly fitted or top-dose-only effect, or effect the other way, or a change in a side signal; inactive means no such curve, though single readings can be large or run the other way; the % refers to the signal ratio.

The assay in a line: Validation of Assay for Modulators of Lamin A Splicing (AID 1459).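 Further: cells exposed to compound for two days before reading; ratio rise marks activators and ratio drop marks inhibitors.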 The settings on record: Lamin A splicing dual RFP/GFP fluorescence reporter; series mostly up to 9.22 µM. From the text:
Hutchinson-Gilford Progeria Syndrome (HGPS) is a pediatric premature aging disease caused by a spontaneous mutation in the lamin A/C (LMNA) gene. The mutation activates a cryptic splice site in the LMNA pre-mRNA which results in production of a pre-lamin A protein that cannot be processed properly. The mutant protein accumulates in the nucleus and negatively affects numerous cellular functions. Correction of the splicing defect in HGPS patient cells using a targeted oligonucleotide (exo11) leads to reversal of the cellular disease phenotypes. To identify small molecule modulators of aberrant LMNA splicing, a homogenous assay was constructed in HeLa cells that used a GFP containing minigene to report on correction of aberrant splicing in lamin A and a RFP (DsRed2) to report on cell viability, uniformity and nonspecific effects on the assay signal. This assay was adapted to laser-scanning microplate cytometry (Acumen, TTP Labtech) where miniaturization of the assay to a 1,536-well plate format was possible.
Bowen, W. P.; Wylie, P. G. Application of Laser-Scanning Fluorescence Microplate Cytometry in High Content Screening. Assay Drug Dev Technol 2006;4:209-221.
Scaffidi P, Misteli T. Reversal of the cellular phenotype in the premature aging disease Hutchinson-Gilford progeria syndrome. Nat. Med. 2005;11:440-445.
NCGC Assay Protocol Summary:
Reagents/Controls: Stable clones expressing DsRed2 and lamin A-EGFP were generated by Cell and Molecular Technologies in S3 HeLa cells.
HeLa cells were prepared for the assay when they were 70-90% confluent. The cells were counted and resuspended in Opti-MEM I (no phenol red; Gibco), 2% FBS, 1% penicillin/ streptomycin (Gibco) at concentration of 120 cells/uL concentration. The suspension was passed through a Falcon basket filter with pore size 40um (Beckton Dickson).
Control titrations: column […] 1536-well plate contained a sixteen point titration (1:2 dilutions) in duplicate of ancitabine (Sigma: A8598) beginning at 40 uM final concentration. Column 2 contained a sixteen point titration (1:2 dilutions) of cycloheximide beginning at 1.4 mM final concentration. Column 3 contained ancitabine at 40 uM and column 4 contained was the vehicle control (0.5% DMSO final concentration).
5 uL of HeLa cells were plated in Aurora LoBase black clear bottom (cyclic-olefin polymer) 1536-well plates at a final density of 600 cells/well. Controls and library compounds were added with a 1536-well pin array using the Kalypsys pin-tool. The plates were then incubated for 48 hrs in a cell-culture incubator (37 °C; 5% CO2, 98% humidity). Following incubation the plates were read on the Acumen Explorer using the 488 nm laser. Data was collected on objects between 10 and 100 um in size. Cell objects were defined by a 15 um width x 10 um depth filter. The ratio of the total object intensity in PMT1 (500-530 nm emission; GFP) over PMT3 (575-640 nm emission; RFP) was calculated for analysis.
Keywords: NIH Roadmap, MLSCN, MLI, MLSMR, qHTS, NCGC, lamin A, Progeria, RNA splicing.
In the case of `O=[N+]([O-])c1cccc2cn[nH]c12`, the call was inactive.

Take `COC1(C2=NCCN2)COc2ccccc2O1` (stereo not given): the molecule was called inactive.

As to `COC(=O)C(N)Cc1ccc(Cl)cc1` (stereo not given), the outcome was inactive.

Turning to `CC(N)(Cc1ccc(O)cc1)C(=O)O` (stereo not given), the result was inactive.

With `c1ccc(C2CN3CCSC3=N2)cc1` (stereo not given), the outcome was inactive.

Regarding `O=C(O)C1=CC(=C(c2ccc(O)c(C(=O)O)c2)c2ccc(O)c(C(=O)O)c2)C=CC1=O`, the call was inactive.

For the molecule `C#CCn1c(=O)c2c(ncn2C)n(C)c1=O`, the molecule was called inactive.

For the molecule `C=C(C)C1CC=C(C(=O)O)CC1` (stereo not given), the result was inactive.

Turning to `CCCCCC[C@@H]([C@@H](C)O)n1cnc2c(N)ncnc21`, the molecule was called inactive.

As to `NC(=O)c1ccccc1`, the molecule was called inactive.

As for `CCCCCCCCCC[Si](C)(C)CCC(=O)NC(Cc1ccc(C)cc1)c1ccccc1` (stereo not given), the molecule was classed as inactive.

As to `c1ccc(CN2CCC3(CCCc4ccccc43)CC2)cc1`, the result was inactive.

For the molecule `COc1cc(N)c(Cl)cc1C(=O)OCCN1CCCCC1`, the molecule was classed as inactive.

Take `COc1ccccc1N1CCN(CCCCN2C(=O)c3ccccc3C2=O)CC1`: the molecule was called inactive.

`COc1ccc(CCN(C)CCc2ccc(OC)c(OC)c2)cc1OC`: the molecule was called inactive.

`c1ccc2nc(C3=NCCN3)ccc2c1`: the molecule was classed as inactive.

Take `O=C(O)C1=CCCNC1`: the outcome was inactive.

On to `NC1(C(=O)O)CCCCC1`, for which the molecule was classed as inactive.

Regarding `Nc1ncnc2c1ncn2C1CCCO1` (stereo not given), the outcome was inactive.

Turning to `NCCC1CCCC(CCN)N1` (stereo not given), the molecule was classed as inactive.

As to `C=CCN1CCc2c(cc(O)c(O)c2Cl)C(c2ccccc2)C1` (stereo not given), the result was inactive.

Consider `CCCn1c(=O)c2c(ncn2C)n(CCC)c1=O`, for which the molecule was called inactive.

For `NCCS(=O)O`, the result was inactive.

For `CCCCCCCCCCC/C=C\C(C)(C)/C=C\CCCC(=O)O`, the outcome was inactive.

Turning to `CCSC(=N)N`, the outcome was inactive.

On to `O=C(O)/C(=C/c1c(C(=O)O)[nH]c2cc(Cl)cc(Cl)c12)c1ccccc1`, for which the result was inactive.

With `Nc1ccc(-c2ccc3ccccc3n2)cc1`, the result was inactive.

Turning to `O=C(O)C1CN(CCCP(=O)(O)O)CCN1` (stereo not given), the outcome was inactive.

For the molecule `O=S(=O)(c1cccc2c(Cl)cccc12)N1CCCNCC1`, the result was inactive.

For `CC(=O)O[C@H]1CC2(C)[C@@H](C[C@@H](O)[C@H]3[C@@]4(C)CC[C@@H](O)[C@@H](C)[C@@H]4CC[C@@]32C)C1=C(CCC=C(C)C)C(=O)O` (stereo not given in full), the call was inactive.

In the case of `COc1ccc(C(=O)NCc2cccnc2)cc1C(=O)NCc1cccnc1`, the call was inactive.

Take `Cn1ccnc1`: the molecule was classed as inactive.

In the case of `CC(=O)NCCc1c[nH]c2ccc(O)cc12`, the call was inactive.

For `NC(=O)CC[C@H](N)C(=O)O`, the molecule was classed as inactive.

With `COc1ccccc1N1CCN(CCCCNC(=O)c2ccc3ccccc3c2)CC1`, the molecule was classed as inactive.

For `CC(C)Cn1c(=O)n(C)c(=O)c2[nH]cnc21`, the molecule was classed as inactive.

Turning to `O=C(O)C1CCNCC1`, the molecule was called inactive.

In the case of `O=c1onc2cnc3ccccc3n12`, the result was inactive.

Regarding `c1ccc2c(c1)CC(N1CCN(c3cccc4c3OCCO4)CC1)C2`, the molecule was classed as inactive.

As to `N=C(N)c1ccccc1`, the molecule was called inactive.
